Data on five molecules can be found in PubChem BioAssay (NCATS).

The nature of assay [1]: Cellular Toxicity (caspase-3) Jurkat (AID 655).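 Further: cells exposed to compound for 16 h at 37 °C before reading.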 Conditions: Jurkat caspase-3 activation, luminescence, DMSO = 0%, tamoxifen = 100%; at 92.2 µM (top of the series). The method, boiled down:
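Jurkat cells (5000/well) in complete medium were treated with compounds for 16 hr at 37 °C, then Caspase-Glo 3/7 luminescence was read after 20 min at room temperature. Data normalized to DMSO (basal) and 100 uM tamoxifen (100%); AC50 from Hill fit.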

Assay [2] is described as follows: Cell Viability - LYMP2-001 (AID 921).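 Further: 0% = DMSO only and full inhibition = tetraoctylammonium bromide control wells; nearly all actives have a fitted effect of over 70% in size.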 The method, boiled down:
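Human lymphoblastoid cells (Coriell), 2500 per well, were preincubated 5 hr at 37 C, then exposed to compounds in complete medium for 24 hr at 37 C. Cellular ATP was read by CellTiter-Glo luminescence; AC50 from Hill fits of concentration-response data.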

The nature of assay [3]: MultiTox-Fluor Cytotoxicity Assay - LYMP1-001 - Live Cells (AID 947).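 Further: 0% = DMSO only and full inhibition = tetraoctylammonium bromide control.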
A short description of assay [4]: Cell Viability - LYMP1-003 - Assay at 24 hr (AID 963).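 Further: plate controls were DMSO only for no effect and tetraoctylammonium bromide positive control for full effect.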 In outline:
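Cytotoxicity is scored as a concentration-dependent fall in ATP-linked luciferase signal in human lymphoblastoid LYMP1-003 cells treated 24 hr at 37 C in complete culture medium.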

In assay [5] the target is Estrogen receptor (Homo sapiens) (UniProt P03372). Briefly: qHTS assay for small molecule antagonists of estrogen receptor alpha signaling (AID 588513; active means well fitted curve in the direction sought with a large enough effect in the signal ratio, with a control signal flat, not every such curve was filed as active; the % refers to the signal ratio; further: on the % scale 0 is the no-effect control and ±100 the full control effect). In outline: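 ER-alpha-UAS-bla GripTite HEK 293 cells in medium with 2% charcoal/dextran-treated FBS were preincubated 4 h at 37 C, dosed with compound (1:2 titration), stimulated with 0.5nM 17-beta-estradiol for 18 h, then read by CCF4 beta-lactamase fluorescence.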

Assay [6] shares this target. Briefly: qHTS assay for small molecule agonists of estrogen receptor alpha signaling (AID 588514; calls by dose curve;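 further: 0% = vehicle only and 100% = reference agonist; nearly all actives have a fitted effect of over 70% in size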). The method, boiled down: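 Efficacy is expressed against 20 nM 17-beta-estradiol (100%) and DMSO basal (0%); EC50 from Hill equation. Assay: beta-lactamase reporter in ER-alpha-UAS-bla HEK 293 cells, 18 h compound incubation, CCF4 detection.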
Assay [7] deals with Peroxisome proliferator-activated receptor gamma (Homo sapiens) (UniProt P37231). Briefly: qHTS assay for small molecule agonists of peroxisome proliferator-activated receptor gamma signaling (AID 588536; active means well fitted curve in the direction sought with a large enough effect in the signal ratio, with a control signal flat, not every such curve was filed as active; the % refers to the signal ratio;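 further: 0% = DMSO basal wells and 100% = rosiglitazone at 2 µM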). The method, boiled down: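 Compound treatment: 16 h, 37 C, HEK293 GeneBLAzer cells. Detection: CCF4, 2 h RT. Values: Hill-fit EC50, efficacy as % of 2 uM rosiglitazone.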
A general note: In qHTS, concentration-response curves come from the screen itself.

Assay [8] can be described thus: qHTS assay for small molecule agonists of retinoid X receptor alpha signaling (AID 588544; calls by dose curve;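 on activation: 0% = DMSO basal wells and 100% = reference agonist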). Particulars: HEK293T RXRa-UAS-bla, beta-lactamase reporter, 18 h; 530 nm emission.
Assay [9] has as its target Retinoic acid receptor RXR-alpha (Homo sapiens) (UniProt P19793). The assay is described as above.
Assay [10] concerns the target Voltage-gated inwardly rectifying potassium channel KCNH2 (Homo sapiens) (UniProt Q12809). Put plainly: qHTS Assay for Small Molecule Inhibitors of the Human hERG Channel Activity (AID 588834).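 Further: top concentration of the series differs between compounds; on the % scale 0 is the no-effect control and ±100 the full control effect; lower thallium flux fluorescence means stronger hERG block; nearly all actives have a fitted effect of over 50% in size.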 In outline:
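In hERG-transduced U2OS cells, dye-loaded for 1 hr at room temperature in dark, test compounds incubated 10 min at 37 °C before thallium stimulation. AC50 values derived by Hill modelling of concentration-response.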

Assay [11] in a line: qHTS assay for small molecule activators of the p53 signaling pathway (AID 651743; active means well fitted activation curve with a large enough effect in the signal ratio, not every such curve was filed as active; the % refers to the signal ratio; further: % of control where 0% means no effect). Conditions: HCT-116 p53RE-bla, beta-lactamase FRET ratio, 16 h; activation: stronger effect = higher value. The method, boiled down: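 Agonist-mode quantitative HTS in HCT-116 cells carrying a p53-response-element beta-lactamase reporter; 16 h compound treatment at 37 C, then FRET substrate loading for 2 h at room temperature and fluorescence read.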

Assay [12] can be described thus: qHTS assay for small molecule disruptors of the mitochondrial membrane potential - 1 hr assay (AID 651754; calls by dose curve; further: on the % scale 0 is the no-effect control and ±100 the full control effect; nearly all actives have a fitted effect of over 35% in size). The method, boiled down:
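Loss of mitochondrial potential shifts the cationic dye from red mitochondrial aggregates to green cytoplasmic monomers. Cells (HepG2) are treated with compound for 1 hr before a 30 min dye incubation at 37C.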

The nature of assay [13]: qHTS assay for small molecule disruptors of the mitochondrial membrane potential - 5 hr assay (AID 651755; calls by dose curve; further: on the % scale 0 is the no-effect control and ±100 the full control effect; nearly all actives have a fitted effect of over 40% in size). In outline: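 Seed HepG2 overnight, add compound, incubate 5 hr at 37C and 5% CO2, stain 30 min with Mito-MPS, then measure monomer (490/535 nm) and aggregate (540/590 nm) fluorescence.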
Assay [14] has as its target Tumor necrosis factor (Homo sapiens) (UniProt P01375). Briefly: qHTS assay to identify small molecules that stimulate Tumor Necrosis Factor-alpha (TNF-alpha) secretion (AID 651757; active means well fitted curve in the direction sought with a large enough effect in the signal ratio; the % refers to the signal ratio; further: 0% is about no effect). The method, boiled down:
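Human monocytic THP-1 cells are plated, treated with compound and held at 37 C for 17 hrs. Labeled anti-TNF-alpha antibody mixture is then added; after 3 hr at room temperature, TR-FRET signal reports secreted TNF-alpha.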

Assay [15] can be described thus: qHTS assay for small molecule agonists of the antioxidant response element (ARE) signaling pathway measured by Nrf2-dependant transcriptional activity (AID 720636; active means well fitted curve in the direction sought with a large enough effect in the repeat runs; an effect the other way counts as inactive or inconclusive; further: % of control where 0% means no effect). In outline: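 Quantitative HTS format in HepG2 cells stably expressing an ARE-luciferase reporter; 16 hr compound treatment at 37 C, luciferase signal detected with ONE-Glo.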
Assay [16] is described as follows: qHTS assay for small molecule antagonists of the retinoid-related orphan receptor gamma (ROR-gamma) signaling pathway - cell viability counter screen (AID 720652; active means well fitted curve in the direction sought with a large enough effect in the repeat runs; an effect the other way counts as inactive or inconclusive;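 further: CHO reporter cells with doxycycline-induced ROR-gamma expression; compound exposure lasted 16 hr before ATP read; on the % scale 0 is the no-effect control and ±100 the full control effect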). The method, boiled down: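 Steps: seed CHO cells bearing TET-inducible ROR and ROR response element-luciferase; rest 5 hr at 37 C; add compound, then doxycycline; incubate 16 hr; add CellTiter-Glo and read luminescence as ATP-based viability.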

A short description of assay [17]: qHTS assay for cell viability of the p53RE-bla HCT-116 cell line (AID 743292). Further: on the % scale 0 is the no-effect control and ±100 the full control effect; nearly all actives have a fitted effect of over 55% in size. The method, boiled down:
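Viability of compound-treated p53RE-bla HCT-116 cells is taken from ATP-dependent luciferase luminescence. Treatment lasts 16 h at 37 C after a 5 h settling period; detection follows 30 min at room temperature.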

For assay [18], the target named is Nuclear receptor subfamily 1 group I member 2 (Rattus norvegicus) (UniProt Q9R1A7). Put plainly: qHTS assay for small molecule activators of the rat pregnane X receptor (rPXR) signaling pathway (AID 651751; call rule not given here; further: 0% is about no effect). Particulars: rPXR reporter cells, luciferase (One-Glo), 24 h.
Assay [19] is described as follows: qHTS assay for small molecule activators of the human pregnane X receptor (PXR) signaling pathway (AID 720659; call rule not given here; further: 0% is about no effect).
In assay [20] the target is Vitamin D3 receptor (Homo sapiens) (UniProt P11473). Put plainly: qHTS assay for small molecule agonists of vitamin D receptor signaling (AID 588543; calls by dose curve;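 further: 0% = DMSO basal and 100% = reference agonist control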). The method, boiled down:
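GeneBLAzer VDR-UAS-bla HEK293T cells in 2% charcoal-stripped FBS medium were dosed with compound titrations for 16 h at 37 °C; CCF4 β-lactamase readout (405 nm ex, 460/530 nm em). EC50 and efficacy from Hill fits, normalized to 50 nM calcitriol (100%) and DMSO (0%).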

“And” between values parts separate entries of the source, which are not always exact repeats. Equal values may be shown once. Inconclusive results are not listed. The source made the active and inactive calls. Unless noted, the call rests on the fitted dose curve; in most records, active means well fitted curve in the direction sought with a large enough effect; inconclusive means small, poorly fitted or top-dose-only effect, or another doubt; inactive means no such curve, though single readings can be large; an effect the other way counts as inactive or inconclusive.

Estrogen receptor (Homo sapiens), sequence (P03372 whole entry, looked up): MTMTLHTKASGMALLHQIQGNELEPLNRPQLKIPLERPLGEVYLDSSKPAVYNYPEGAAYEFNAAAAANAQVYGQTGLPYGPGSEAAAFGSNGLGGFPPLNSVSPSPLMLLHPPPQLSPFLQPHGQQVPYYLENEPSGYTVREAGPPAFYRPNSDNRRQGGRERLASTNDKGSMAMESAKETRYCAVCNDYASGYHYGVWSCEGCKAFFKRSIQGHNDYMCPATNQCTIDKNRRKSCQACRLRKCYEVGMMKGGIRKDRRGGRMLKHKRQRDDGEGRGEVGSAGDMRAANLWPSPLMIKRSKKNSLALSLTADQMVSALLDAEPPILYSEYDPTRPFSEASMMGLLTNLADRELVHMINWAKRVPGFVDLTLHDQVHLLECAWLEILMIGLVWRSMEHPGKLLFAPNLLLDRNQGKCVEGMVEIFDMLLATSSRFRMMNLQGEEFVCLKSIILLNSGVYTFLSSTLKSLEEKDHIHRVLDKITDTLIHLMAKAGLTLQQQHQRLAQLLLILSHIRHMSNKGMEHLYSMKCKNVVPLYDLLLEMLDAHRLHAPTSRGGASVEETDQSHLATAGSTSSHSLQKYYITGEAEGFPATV
Tumor necrosis factor (Homo sapiens), sequence (P01375 whole entry, looked up): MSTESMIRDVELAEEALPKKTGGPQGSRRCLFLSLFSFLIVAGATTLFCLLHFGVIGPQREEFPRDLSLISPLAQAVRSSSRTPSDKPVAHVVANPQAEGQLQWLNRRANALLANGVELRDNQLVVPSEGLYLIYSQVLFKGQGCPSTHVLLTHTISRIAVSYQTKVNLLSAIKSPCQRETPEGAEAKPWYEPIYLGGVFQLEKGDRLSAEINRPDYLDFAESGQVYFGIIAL
Retinoic acid receptor RXR-alpha (Homo sapiens), sequence (P19793 whole entry, looked up): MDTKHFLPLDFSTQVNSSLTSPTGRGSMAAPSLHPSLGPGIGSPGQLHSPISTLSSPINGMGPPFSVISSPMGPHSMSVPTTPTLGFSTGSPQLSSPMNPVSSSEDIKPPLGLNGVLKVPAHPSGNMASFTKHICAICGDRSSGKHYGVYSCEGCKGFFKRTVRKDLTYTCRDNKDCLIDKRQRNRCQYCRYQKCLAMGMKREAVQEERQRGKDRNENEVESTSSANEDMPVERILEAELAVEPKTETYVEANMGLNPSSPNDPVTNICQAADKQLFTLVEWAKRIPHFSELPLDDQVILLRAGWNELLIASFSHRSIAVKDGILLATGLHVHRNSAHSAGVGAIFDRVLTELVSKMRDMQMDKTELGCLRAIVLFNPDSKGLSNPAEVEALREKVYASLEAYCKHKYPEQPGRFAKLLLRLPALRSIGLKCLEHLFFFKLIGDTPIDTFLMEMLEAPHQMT
Voltage-gated inwardly rectifying potassium channel KCNH2 (Homo sapiens), sequence (Q12809 whole entry, looked up): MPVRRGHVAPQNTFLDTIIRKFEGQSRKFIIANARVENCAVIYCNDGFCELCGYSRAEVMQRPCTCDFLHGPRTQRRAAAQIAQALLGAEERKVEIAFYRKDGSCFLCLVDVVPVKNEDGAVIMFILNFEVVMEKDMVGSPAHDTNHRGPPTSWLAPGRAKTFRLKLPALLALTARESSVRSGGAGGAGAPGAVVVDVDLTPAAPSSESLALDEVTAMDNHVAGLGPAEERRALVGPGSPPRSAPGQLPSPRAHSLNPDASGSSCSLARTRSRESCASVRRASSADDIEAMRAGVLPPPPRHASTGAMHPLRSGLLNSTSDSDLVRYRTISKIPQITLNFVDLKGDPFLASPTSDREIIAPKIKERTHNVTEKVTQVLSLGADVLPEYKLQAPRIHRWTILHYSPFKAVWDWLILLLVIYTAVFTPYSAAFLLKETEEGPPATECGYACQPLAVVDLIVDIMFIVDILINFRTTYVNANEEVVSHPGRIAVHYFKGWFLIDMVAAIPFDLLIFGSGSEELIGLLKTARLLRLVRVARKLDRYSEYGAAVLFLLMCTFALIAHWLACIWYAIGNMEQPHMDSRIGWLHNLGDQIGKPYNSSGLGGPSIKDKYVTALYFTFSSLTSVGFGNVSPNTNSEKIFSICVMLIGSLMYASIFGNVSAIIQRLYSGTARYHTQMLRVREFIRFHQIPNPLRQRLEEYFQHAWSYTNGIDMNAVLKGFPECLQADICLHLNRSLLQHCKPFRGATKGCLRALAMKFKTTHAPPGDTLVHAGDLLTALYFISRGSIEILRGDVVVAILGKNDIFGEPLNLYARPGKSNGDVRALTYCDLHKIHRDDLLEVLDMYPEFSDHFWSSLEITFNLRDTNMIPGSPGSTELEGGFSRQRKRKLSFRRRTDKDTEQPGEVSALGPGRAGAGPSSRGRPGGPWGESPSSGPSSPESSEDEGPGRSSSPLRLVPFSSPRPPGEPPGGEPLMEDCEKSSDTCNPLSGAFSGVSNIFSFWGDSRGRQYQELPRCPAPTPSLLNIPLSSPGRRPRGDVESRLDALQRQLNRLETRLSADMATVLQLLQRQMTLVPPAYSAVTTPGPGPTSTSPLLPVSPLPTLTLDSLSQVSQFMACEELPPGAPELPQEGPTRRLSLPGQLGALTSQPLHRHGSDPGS
Vitamin D3 receptor (Homo sapiens), sequence (P11473 whole entry, looked up): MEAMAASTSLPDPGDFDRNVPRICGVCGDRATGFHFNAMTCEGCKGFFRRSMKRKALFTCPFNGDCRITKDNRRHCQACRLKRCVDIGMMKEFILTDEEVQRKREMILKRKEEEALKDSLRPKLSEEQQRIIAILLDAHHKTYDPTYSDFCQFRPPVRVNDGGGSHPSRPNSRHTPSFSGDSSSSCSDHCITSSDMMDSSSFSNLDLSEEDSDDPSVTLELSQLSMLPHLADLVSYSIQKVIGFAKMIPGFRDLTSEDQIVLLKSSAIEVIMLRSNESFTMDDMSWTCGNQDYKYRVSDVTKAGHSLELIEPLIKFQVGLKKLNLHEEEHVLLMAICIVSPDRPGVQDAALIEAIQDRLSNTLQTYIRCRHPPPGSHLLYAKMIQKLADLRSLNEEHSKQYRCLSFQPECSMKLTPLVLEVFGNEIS
Nuclear receptor subfamily 1 group I member 2 (Rattus norvegicus), sequence (Q9R1A7 whole entry, looked up): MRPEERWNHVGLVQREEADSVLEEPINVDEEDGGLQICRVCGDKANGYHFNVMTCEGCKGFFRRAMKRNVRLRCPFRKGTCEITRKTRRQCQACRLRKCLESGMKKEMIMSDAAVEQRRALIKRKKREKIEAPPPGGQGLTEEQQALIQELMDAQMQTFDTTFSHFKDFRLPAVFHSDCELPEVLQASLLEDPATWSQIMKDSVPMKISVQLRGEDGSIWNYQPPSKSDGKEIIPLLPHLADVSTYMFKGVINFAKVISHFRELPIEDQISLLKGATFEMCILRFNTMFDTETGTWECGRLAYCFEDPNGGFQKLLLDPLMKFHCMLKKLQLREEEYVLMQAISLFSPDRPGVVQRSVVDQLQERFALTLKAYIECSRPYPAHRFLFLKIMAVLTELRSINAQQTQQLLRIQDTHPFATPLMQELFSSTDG
Peroxisome proliferator-activated receptor gamma (Homo sapiens), sequence (P37231 whole entry, looked up): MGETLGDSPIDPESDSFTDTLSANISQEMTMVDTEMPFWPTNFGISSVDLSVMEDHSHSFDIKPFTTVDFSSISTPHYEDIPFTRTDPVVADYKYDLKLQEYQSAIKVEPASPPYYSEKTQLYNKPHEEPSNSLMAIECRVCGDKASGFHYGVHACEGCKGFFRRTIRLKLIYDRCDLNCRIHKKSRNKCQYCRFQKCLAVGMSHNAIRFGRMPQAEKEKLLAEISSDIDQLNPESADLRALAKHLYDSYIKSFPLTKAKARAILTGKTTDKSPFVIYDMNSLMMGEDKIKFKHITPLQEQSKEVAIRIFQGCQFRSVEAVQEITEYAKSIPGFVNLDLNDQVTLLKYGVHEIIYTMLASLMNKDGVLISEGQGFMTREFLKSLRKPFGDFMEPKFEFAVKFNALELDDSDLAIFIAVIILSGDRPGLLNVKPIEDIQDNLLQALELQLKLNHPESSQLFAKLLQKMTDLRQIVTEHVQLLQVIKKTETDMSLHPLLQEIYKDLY

For the molecule `Nc1ccc(Cl)cc1Cl`, the caspase-3 activation in [1] was 0.852% (inactive). In addition, the Potency result in assay [2], in assay [3], in assay [4], in [5], in assay [6] and in [10] was “inactive” throughout. Further, the Potency result in [12], in assay [13], in assay [15], in assay [16] and in assay [17] was “inactive” each time. Besides, the molecule was called inactive in assay [7], in assay [9], in [14] and in assay [19]. The max response was -10.9% in assay [8]; 2.63% (inactive) and 1.63% (inactive) in [18]. Besides, the activation in [11] was -2.62% (inactive) and -5.11% (inactive).
In the case of `CN(C)C=O`, the caspase-3 activation in assay [1] is 2.75% (inactive) and 2.81% (inactive). Also, the Potency result in assay [2], in assay [4], in assay [5], in assay [6], in assay [10] and in assay [15] was “inactive” throughout. The Potency result in [16] and in assay [17] was “inactive” each time. Moreover, the molecule was called inactive in assay [7], in [14] and in [19]. Further, the activation in [11] was -4.49% (inactive) and -0.185% (inactive) and 0.579% (inactive). The max response in assay [18] is 4.41% (inactive) and 5.29% (inactive) and 1.77% (inactive).
With `C=CCOC(=O)c1ccccc1C(=O)OCC=C`, in assay [1], the caspase-3 activation was -1.58% (inactive). For the same molecule, the Potency entry in assay [2], in assay [3], in assay [4], in [5], in [6] and in [10] was “inactive” in each case. The Potency entry in assay [12], in [13], in [15], in assay [16] and in assay [17] was “inactive” in each case. The outcome in assay [7], in assay [9], in assay [14] and in assay [19] was inactive. The max response in assay [8] is -9.89% and -14.8%; in assay [18] it was -2.3% (inactive) and 1.03% (inactive). Also, the activation in assay [11] is -0.242% (inactive) and -1.19% (inactive).
`COc1ccc2nc(N)sc2c1`: the caspase-3 activation in [1] is -5.35% (inactive). Further, the Potency entry in [2], in assay [3], in [4], in [5], in assay [6] and in [10] was “inactive” throughout. The Potency entry in assay [12], in [13], in assay [16] and in [17] was “inactive” each time. Also, the call in [7], in [20] and in assay [9] was inactive. The max response in assay [8] is -6.78% and -2.22%.
For the molecule `O=C(O)CC(C(=O)O)C(CC(=O)O)C(=O)O` (configuration not stated), in assay [1], the caspase-3 activation is -0.624% (inactive). The Potency result in assay [2], in assay [3], in assay [4], in [5], in assay [6] and in [10] was “inactive” each time. The Potency result in assay [12], in assay [13], in [15], in assay [16] and in assay [17] was “inactive” throughout. Further, the outcome in assay [7], in assay [20], in assay [9], in assay [14] and in assay [19] was inactive. Further, the max response in assay [8] was 3.34% and -3.12%; in assay [18], -5.76% (inactive) and 4.78% (inactive). In addition, the activation in assay [11] is -3.49% (inactive) and -0.408% (inactive).
